From PubChem
NTR1 ag – agonists of human NTR1, primary screen, imaging, U2OS cells, beta-arrestin-GFP, high content; Neurotensin receptor type 1 (Homo sapiens), P30989; NTR1-U2OS beta-arrestin-GFP spot imaging, agonist mode; activation, % at 20 µM; 330,000 tested, 0.17% active;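 active = activation at or above 40% of the spot to cytoplasm intensity ratio, with at least 20 cells analyzed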;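 also: 0% = DMSO without peptide and 100% = 100 nM NTR1 peptide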
Target sequence (P30989 whole entry, looked up): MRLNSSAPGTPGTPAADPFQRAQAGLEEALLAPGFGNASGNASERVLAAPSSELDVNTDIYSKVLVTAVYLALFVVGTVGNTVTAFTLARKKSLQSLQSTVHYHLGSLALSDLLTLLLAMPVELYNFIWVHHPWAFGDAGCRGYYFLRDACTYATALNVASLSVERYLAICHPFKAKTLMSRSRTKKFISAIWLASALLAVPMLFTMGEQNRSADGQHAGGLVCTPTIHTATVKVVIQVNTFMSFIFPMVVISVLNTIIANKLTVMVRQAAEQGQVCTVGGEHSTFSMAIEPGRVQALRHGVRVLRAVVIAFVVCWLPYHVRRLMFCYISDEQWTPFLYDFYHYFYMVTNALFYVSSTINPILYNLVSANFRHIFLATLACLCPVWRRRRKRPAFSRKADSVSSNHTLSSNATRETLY
Cardio protect – cardioprotection against H2O2-induced cell death, primary screen, uHTS, H9c2 cells, ATPLite luminescence | H9c2 cardiomyocytes, H2O2 injury protection, 2 h | protection from H2O2 cell death, % at 20 µM | 360,000 tested, 0.63% active;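 active = compounds giving at least 50% protection of heart cells from peroxide-induced death in the single-dose screen, raw or plate-pattern-corrected value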;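 also: 0% = DMSO wells with peroxide and 100% = DMSO wells without peroxide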
ALR H2O2 inh – inhibitors of human ALR sulfhydryl oxidase, primary screen, biochemical, H2O2 detection, HRP-luminol luminescence, single point | purified ALR, DTT oxidation | 290,000 tested, 3.8% active | inhibition, % (no concentration beside the values);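 active = mean replicate inhibition above about 79%, with every replicate also reaching it, limit read from the data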
UBC9 SUMO inh – inhibitors of in vitro SUMOylation cascade, primary screen, biochemical, HTRF, uHTS; SUMO-conjugating enzyme UBC9 (Homo sapiens), P63279; HTRF SUMOylation assay, SAE1/SAE2 + UBC9; inhibition, % at 35 µM; 290,000 tested, 0.36% active; AID 2006, 2009; in the data active = inhibition above about 50%, passing the limit was not always enough
Target sequence (P63279 whole entry, looked up): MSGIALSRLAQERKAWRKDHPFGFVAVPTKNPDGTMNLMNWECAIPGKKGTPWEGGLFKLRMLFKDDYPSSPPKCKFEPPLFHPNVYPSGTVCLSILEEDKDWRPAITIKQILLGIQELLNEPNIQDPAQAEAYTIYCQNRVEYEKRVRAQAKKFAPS
* marks the source's active call; other numbers are inactive results; · = not tested or not shown. Most compounds without a hit are left out; they make up all but 3.9% or so of the library.

SMILES	NTR1 ag	Cardio protect	ALR H2O2 inh	UBC9 SUMO inh
CCOc1cc([N+](=O)[O-])cc(/C=N/NC(=O)c2c(-c3ccccc3)noc2C)c1O	2	42	-2	4
COc1cccc(NC(=O)CCN2C(=O)c3ccccc3S2(=O)=O)c1	0	4	-11	-7
CCCCc1ccc(NS(=O)(=O)N(C)C)cc1	-2	-8	-1	2
C=CCn1c(NCc2ccc(N(C)C)cc2)nc2ccccc21	-1	-3	99*	-5
COC(=O)c1c(C)c2c(C)cc3ccccn3c-2c1C(=O)OC	0	6	1	17
C/C(=N/NC(=O)c1cccs1)c1cccc(NC(=O)C2CC2)c1	0	58*	-2	-13
O=C(N/N=C/c1ccccc1)c1cc(-c2ccc3c(c2)OCO3)n[nH]1	-1	2	5	-4
CCOC(=O)CSc1nc(C)cc(C)c1C#N	0	2	-27	2
C[C@H](CO)N1C[C@H](C)[C@@H](CN(C)S(=O)(=O)c2cccs2)Oc2ccc(NS(=O)(=O)c3ccc(F)cc3)cc2C1=O	1	0	-3	·
O=C(C[C@H]1C(=O)N(c2ccccc2)C[C@@H]1Cc1ccccc1)Nc1ccc(Br)cc1	·	-13	·	·
O=C(CSc1ccc2c(c1)OCCO2)NCc1ccco1	-1	3	98*	-6
CCSc1nnc(-c2ccccc2N=Cc2c(C)[nH]n(-c3ccccc3)c2=O)c(=O)[nH]1	2	-10	95*	-7
O=CN1Cc2[nH]c3ccccc3c2N(c2ccc(Cl)cc2)C1=O	3	5	·	18
Cc1cc(C)cc(NS(=O)(=O)c2ccc3[nH]cc(C(=O)N4CCc5ccccc54)c(=O)c3c2)c1	4	-7	-4	-14
O=C(/C(=C(\[O-])c1ccccc1)[n+]1ccc2ccccc2c1)c1ccccc1	·	1	-16	24
CC(NS(C)(=O)=O)C(c1cccs1)N1CCN(c2ccccc2F)CC1 (stereo not given)	1	5	·	·
O=C(Nc1nnc(-c2cccnc2)o1)c1cccc([N+](=O)[O-])c1	0	·	90*	-3
CCCSc1cc(NCCOC(=O)CCC)c([N+](=O)[O-])c2nonc12	32	21	97*	44
CCn1cc(C(=O)NC(=S)Nc2ccccc2[N+](=O)[O-])cn1	2	2	99*	0
CCCCOC(=O)Nc1ccc(N(C)C)cc1	1	-12	99*	11
COc1ccc(OC(=O)c2cc3cc(Cl)ccc3oc2=O)cc1	-1	3	1	5
CC1=C(C(=O)N2CCN(c3cc(C)ccc3C)CC2)C2(CCCCC2)OC1=O	2	-2	87*	-5
O=c1[nH]c(NCc2ccccc2)nc2c1CCCC2	3	53*	-6	13
CN(C)c1ccc(NC(=O)C2C3C=CC(C3)C2C(=O)O)cc1 (stereo not given)	0	-14	99*	-244
CCN(CC)c1ccc(NC(=O)C2=CC=CN3CCS(=O)(=O)N=C23)cc1	1	-13	99*	·
SMILES	NTR1 ag	Cardio protect	ALR H2O2 inh	UBC9 SUMO inh
Cc1cc(N)n2ncc(-c3ccccc3)c2n1	0	-9	90*	7
S=c1[nH]ncn1/N=C/c1ccccn1	-1	-2	92*	8
CSC1=N/C(=C\c2ccc(C)cc2)C(=O)S1	0	-3	·	14
CCCc1cc(=O)[nH]c(SCC(=O)Nc2ccc(N3CCCCC3)cc2)n1	0	-2	28	·
CCN(CC)CCCn1c(=S)[nH]c2cc(C(=O)OC)ccc2c1=O	2	20	51	20
CN(C)/N=C/c1ccc(Sc2ccccc2[N+](=O)[O-])o1	2	-9	92*	-10
COc1cc2ccccc2cc1C(=O)NNC(=O)c1ccccc1O	1	52*	7	-2
CC1Cc2cc(/C(O)=C3/C(=O)C(=O)N(CCCn4ccnc4)C3c3ccc(Br)cc3)ccc2O1 (stereo not given)	1	-1	44	6
Cc1cccc(CSC(=N)N)c1	-1	6	39	-6
O=C(c1ccco1)N1CCN=C1SCc1ccccc1F	3	-3	95*	12
O=C(NCCCN1CCCCCC1)c1ccc2c(Cl)c3c(nc2c1)CCCC3	-1	2	13	-14
CCOC(=O)c1sc(=S)n(CC)c1N	0	1	99*	11
COc1ccccc1NCCC(=O)OCC(=O)Nc1ccccc1F	1	4	99*	·
COc1ccc(S(=O)(=O)NCCc2nnc3ccc(SCC(=O)Nc4nc(C)cs4)nn23)cc1	0	4	89*	24
CCOC(=O)C(=O)NNc1ccc(F)cc1	2	-6	99*	0
Cc1ccc2nc(NC(=O)C3CCN(S(=O)(=O)c4cccc5nsnc45)CC3)sc2c1	2	2	-11	-10
CC(C)NC(=S)N/N=C/c1ccc(N2CCOCC2)cc1	1	-1	99*	-21
Cc1cc(/C=C(/C#N)C(=O)O)c(C)n1-c1cccc2ccccc12	0	-5	96*	6
CCN(CCCNC(=O)C1CCN(S(=O)(=O)CC)CC1)c1ccccc1	1	0	99*	9
COc1ccc(C(=O)N/N=C(/C)c2ccc(N3CCCCC3)cc2)cc1	1	-1	92*	16
COc1ccc(N2CCN(C(=O)c3ccc(C)c(NC(=O)c4ccco4)c3)CC2)cc1	2	-3	51	3
O=S(=O)(NCC(c1ccco1)N1CCc2ccccc21)c1ccccc1 (stereo not given)	1	-5	97*	·
CCC(=O)N1CCc2cc(S(=O)(=O)NCCC(=O)N3CCN(c4ccccc4)CC3)ccc21	0	-10	6	-1
CC(C)CC(C(=O)NCC1CCCO1)N(C(=O)Cn1nnc(-c2ccc(F)cc2)n1)c1cccc(C(F)(F)F)c1 (stereo not given)	3	-2	-4	-41
COc1cc(/C=N\NC(=O)CNC(=O)C2COc3ccccc3O2)ccc1O (stereo not given)	-2	0	98*	-7
CC1C(=O)N(Cc2cn(CC3CCCCC3)nn2)CCS(=O)(=O)N1Cc1ccc(-c2ccc(Cl)c(Cl)c2)cc1 (stereo not given)	·	-20	·	·
Cc1cc(N2CCN(c3ccccc3)CC2)nc(N)n1	6	0	98*	-52
CC1=C(C(=O)N2CCN(c3cc(C)ccc3C)CC2)C2(CCC(C)CC2)OC1=O (stereo not given)	·	·	·	4
